The text below walks through data of PubChem BioAssay (EPA / NIEHS).

The structures appear in SMILES notation. Calls of active or inactive are those of the source. The calls were made as follows: active = hit-call score of the fitted dose curve at least 0.9, where 1 is the maximum; inactive = score below 0.9.

What all share (details): mRNA level, 48 h; actives raise or lower the signal
Read-out in assay [1]: cysteine-aspartic acid protease (CASP8), CASP8 (gene 841)
The assay is described as follows: LTEA_HepaRG_CASP8: Life Technologies and Expression Analysis (LTEA) Assay for cysteine-aspartic acid protease (CASP8) using HepaRG (AID 2283480). The gist of the method:
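Concentration-response in duplicate up to 100 uM (half-log steps, 0.5% DMSO) on differentiated HepaRG cultures for 48 h. Expression change of CASP8 mRNA is determined by TaqMan qRT-PCR with housekeeping-gene normalization.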

Read-out in assay [2]: Cytochrome P450 (CYP2B6), CYP2B6 (gene 1555)
The assay is described as follows: LTEA_HepaRG_CYP2B6: Life Technologies and Expression Analysis (LTEA) Assay for Cytochrome P450 (CYP2B6) using HepaRG (AID 2283481). The method, boiled down: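 Using 48 h treatment of HepaRG cells in serum-free induction medium, concentrations spanned half-log steps from 100 uM in 0.5% DMSO vehicle. CYP2B6 mRNA induction or loss is scored by qRT-PCR against DMSO.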

Read-out in assay [3]: Cytochrome P450 2C19 (Homo sapiens) (UniProt P33261)
The assay can be described thus: LTEA_HepaRG_CYP2C19: Life Technologies and Expression Analysis (LTEA) Assay for CYP2C19 using HepaRG (AID 2283482). The method, boiled down: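 Human HepaRG liver cells received test chemicals for 48 h (highest 100 uM, half-log dilutions in 0.5% DMSO). CYP2C19 mRNA induction or loss is read by multiplexed qRT-PCR and fitted in both directions versus vehicle.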

Read-out in another assay: CYP2C8 (gene 1558)
The assay can be described thus: LTEA_HepaRG_CYP2C8: Life Technologies and Expression Analysis (LTEA) Assay for CYP2C8 using HepaRG (AID 2283483). The method, boiled down: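 This is a transcriptional endpoint in HepaRG cultures: 48 h exposure, highest concentration 100 uM. CYP2C8 mRNA is quantified by TaqMan qRT-PCR.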

Read-out in a further assay: CYP2E1 (gene 1571)
The assay is described as follows: LTEA_HepaRG_CYP2E1: Life Technologies and Expression Analysis (LTEA) Assay for CYP2E1 using HepaRG (AID 2283485). The method, boiled down:
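Readout is qRT-PCR of CYP2E1 mRNA, normalized to three housekeeping genes and fitted bidirectionally against 0.5% DMSO. HepaRG cells were dosed 48 h at eight concentrations, highest 100 uM with half-log dilutions.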

Read-out in the next assay: CYP4A11 (gene 1579)
The assay can be described thus: LTEA_HepaRG_CYP4A11: Life Technologies and Expression Analysis (LTEA) Assay for CYP4A11 using HepaRG (AID 2283486). The gist of the method:
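Readout is CYP4A11 mRNA induction or suppression (qRT-PCR, ACTB/GAPDH/POLR2A normalization) in human HepaRG cells after 48 h chemical treatment, concentrations to 100 uM in 0.5% DMSO, fitted bidirectionally against vehicle.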

Read-out in assay [4]: Cytochrome P450 3A4 (Homo sapiens) (UniProt P08684)
The assay can be described thus: LTEA_HepaRG_CYP3A4: Life Technologies and Expression Analysis (LTEA) Assay for CYP3A4 using HepaRG (AID 2283487). The method, boiled down: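 In a human hepatic line (HepaRG), duplicate wells were treated 48 h with up to 100 uM chemical in half-log dilutions. Endpoint: CYP3A4 mRNA induction or loss relative to 0.5% DMSO vehicle, by qRT-PCR.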

Read-out in assay [5]: DNA damage-inducible transcript 3 (DDIT3), DDIT3 (gene 1649)
The assay can be described thus: LTEA_HepaRG_DDIT3: Life Technologies and Expression Analysis (LTEA) Assay for DNA damage-inducible transcript 3 (DDIT3) using HepaRG (AID 2283488). The method, boiled down:
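Cells are human HepaRG liver cells treated for 48 h with eight half-log concentrations up to 100 uM in 0.5% DMSO. Transcript levels come from qRT-PCR normalized to three housekeeping genes, with activity fitted in both directions relative to vehicle.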

Read-out in assay [6]: Pro-epidermal growth factor (Homo sapiens) (UniProt P01133)
The assay is described as follows: LTEA_HepaRG_EGF: Life Technologies and Expression Analysis (LTEA) Assay for Epidermal growth factor (EGF) using HepaRG (AID 2283489). The gist of the method:
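EGF expression changes in human HepaRG cells are scored by bidirectional fitting relative to 0.5% DMSO controls. Chemicals are tested at eight half-log concentrations up to 100 uM for 48 h in serum-free induction medium.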

Read-out in assay [7]: Early growth response protein 1 (EGR1) transcription factor, EGR1 (gene 1958)
The assay can be described thus: LTEA_HepaRG_EGR1: Life Technologies and Expression Analysis (LTEA) Assay for Early growth response protein 1 (EGR1) transcription factor using HepaRG (AID 2283490). The method, boiled down:
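EGR1 expression change in human HepaRG after 48 h chemical exposure, assessed by housekeeping-normalized qRT-PCR; concentration-response up to 100 uM, fitted in both directions against DMSO controls.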

Read-out in assay [8]: Ezrin (EZR), EZR (gene 7430)
The assay is described as follows: LTEA_HepaRG_EZR: Life Technologies and Expression Analysis (LTEA) Assay for Ezrin (EZR) using HepaRG (AID 2283491). The method, boiled down: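 Gain or loss of EZR mRNA is scored relative to 0.5% DMSO in human HepaRG cultures treated 48 h with test chemicals in duplicate, eight half-log concentrations from 100 uM.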

Read-out in assay [9]: Cytochrome P450 3A7 (Homo sapiens) (UniProt P24462)
The assay is described as follows: LTEA_HepaRG_CYP3A7: Life Technologies and Expression Analysis (LTEA) Assay for CYP3A7 using HepaRG (AID 2283492). The gist of the method: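 Cells were thawed, plated, cultured 48 h, then treated for a further 48 h with chemicals (eight-point half-log series from 100 uM, 0.5% DMSO). RNA was isolated and CYP3A7 expression quantified by qRT-PCR normalised to ACTB, GAPDH and POLR2A.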

Read-out in a further assay: CYP3A5 (gene 1577)
The assay can be described thus: LTEA_HepaRG_CYP3A5: Life Technologies and Expression Analysis (LTEA) Assay for CYP3A5 using HepaRG (AID 2283493). The method, boiled down:
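Human HepaRG hepatic cells receive 48 h chemical treatment at eight concentrations (half-log steps from 100 uM) in 0.5% DMSO. Expression of CYP3A5 is quantified by Fluidigm qRT-PCR and normalized to three reference genes.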

Read-out in assay [10]: Fatty Acid-Binding Protein 1 (FABP1), FABP1 (gene 2168)
The assay is described as follows: LTEA_HepaRG_FABP1: Life Technologies and Expression Analysis (LTEA) Assay for Fatty Acid-Binding Protein 1 (FABP1) using HepaRG (AID 2283494). The method, boiled down: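 Values reflect bidirectional concentration-response fitting of FABP1 mRNA change against 0.5% DMSO controls. Human HepaRG cultures received eight half-log doses (top 100 uM) for 48 h; expression quantified by TaqMan qRT-PCR with housekeeping-gene normalization.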

Read-out in assay [11]: Cytochrome P450 7A1 (Homo sapiens) (UniProt P22680)
The assay can be described thus: LTEA_HepaRG_CYP7A1: Life Technologies and Expression Analysis (LTEA) Assay for Cytochrome P450 7A1 (CYP7A1) using HepaRG (AID 2283496). The method, boiled down: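 HepaRG, 48 h exposure, 8-pt half-log series from 100 uM, 0.5% DMSO vehicle, duplicates. Readout: TaqMan qRT-PCR mRNA vs three housekeeping genes; bidirectional curve fit against DMSO baseline.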

Read-out in assay [12]: Glutathione S-Transferase (GSTA2), GSTA2 (gene 2939)
The assay can be described thus: LTEA_HepaRG_GSTA2: Life Technologies and Expression Analysis (LTEA) Assay for Glutathione S-Transferase (GSTA2) using HepaRG (AID 2283497). The method, boiled down:
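Oxidative-stress marker GSTA2 is quantified by TaqMan qRT-PCR in HepaRG cultures treated 48 h across an eight-point range to 100 uM. Expression is normalized to endogenous controls and compared with 0.5% DMSO vehicle.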

Read-out in assay [13]: Glutamate-cysteine ligase catalytic (GCLC), GCLC (gene 2729)
The assay can be described thus: LTEA_HepaRG_GCLC: Life Technologies and Expression Analysis (LTEA) Assay for Glutamate-cysteine ligase catalytic (GCLC) using HepaRG (AID 2283498). The gist of the method:
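Oxidative-stress marker GCLC is measured as mRNA change in human HepaRG liver cells after 48 h chemical treatment in 0.5% DMSO, eight concentrations from 100 uM. Activity is fitted bidirectionally against vehicle.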

Read-out in assay [14]: growth arrest and DNA damage 45 (GADD45G), GADD45G (gene 10912)
The assay is described as follows: LTEA_HepaRG_GADD45G: Life Technologies and Expression Analysis (LTEA) Assay for growth arrest and DNA damage 45 (GADD45G) using HepaRG (AID 2283499). The method, boiled down: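 Human hepatic HepaRG line treated 48 h with chemicals (eight concentrations, half-log steps from 100 uM); transcript induction or repression of GADD45G scored by qRT-PCR versus DMSO vehicle.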

Read-out in assay [15]: Glutathione S-transferase M3 (GSTM3), GSTM3 (gene 2947)
The assay is described as follows: LTEA_HepaRG_GSTM3: Life Technologies and Expression Analysis (LTEA) Assay for Glutathione S-transferase M3 (GSTM3) using HepaRG (AID 2283501). The gist of the method:
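Changes in GSTM3 expression, an oxidative-stress marker, were scored by bidirectional curve fitting against 0.5% DMSO vehicle. Human HepaRG cultures received chemicals for 48 h in duplicate, highest concentration 100 uM with half-log dilutions.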

Read-out in the next assay: CYP2C9 (gene 1559)
The assay is described as follows: LTEA_HepaRG_CYP2C9: Life Technologies and Expression Analysis (LTEA) Assay for CYP2C9 using HepaRG (AID 2283484). The gist of the method:
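Eight-point concentration-response (highest 100 uM, half-log dilutions) in HepaRG cells for 48 h; CYP2C9 expression by qRT-PCR normalized to ACTB, GAPDH, POLR2A. Bidirectional fit, DMSO baseline.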

Sequence of Cytochrome P450 2C19 (Homo sapiens) (P33261 whole entry, looked up): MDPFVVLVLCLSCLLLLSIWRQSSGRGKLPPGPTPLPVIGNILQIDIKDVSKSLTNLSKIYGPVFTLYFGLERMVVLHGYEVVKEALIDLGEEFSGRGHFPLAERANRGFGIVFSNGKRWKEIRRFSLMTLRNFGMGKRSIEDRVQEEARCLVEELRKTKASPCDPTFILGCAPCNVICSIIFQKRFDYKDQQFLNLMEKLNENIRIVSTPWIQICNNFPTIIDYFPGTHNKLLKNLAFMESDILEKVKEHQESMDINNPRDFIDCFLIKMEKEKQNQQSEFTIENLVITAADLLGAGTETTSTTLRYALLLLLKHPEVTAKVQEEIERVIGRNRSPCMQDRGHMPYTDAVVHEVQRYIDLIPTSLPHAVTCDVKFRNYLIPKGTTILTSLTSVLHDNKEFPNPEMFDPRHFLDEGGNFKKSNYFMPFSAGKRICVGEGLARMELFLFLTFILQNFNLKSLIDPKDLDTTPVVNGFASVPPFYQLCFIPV
Sequence of Cytochrome P450 3A7 (Homo sapiens) (P24462 whole entry, looked up): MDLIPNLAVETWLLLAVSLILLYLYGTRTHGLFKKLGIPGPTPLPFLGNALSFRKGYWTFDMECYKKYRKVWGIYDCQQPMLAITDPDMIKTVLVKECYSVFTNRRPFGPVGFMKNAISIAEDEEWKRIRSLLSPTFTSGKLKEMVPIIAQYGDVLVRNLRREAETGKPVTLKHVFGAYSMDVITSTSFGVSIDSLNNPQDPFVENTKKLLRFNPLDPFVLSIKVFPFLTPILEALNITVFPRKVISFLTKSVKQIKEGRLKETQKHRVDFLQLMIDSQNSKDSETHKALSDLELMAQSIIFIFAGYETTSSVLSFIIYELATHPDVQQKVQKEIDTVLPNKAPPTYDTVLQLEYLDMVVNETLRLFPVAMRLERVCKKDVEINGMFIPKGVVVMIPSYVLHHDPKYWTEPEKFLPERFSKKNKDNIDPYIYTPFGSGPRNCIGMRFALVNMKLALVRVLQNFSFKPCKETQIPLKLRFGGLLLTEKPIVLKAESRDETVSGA
Sequence of Cytochrome P450 3A4 (Homo sapiens) (P08684 whole entry, looked up): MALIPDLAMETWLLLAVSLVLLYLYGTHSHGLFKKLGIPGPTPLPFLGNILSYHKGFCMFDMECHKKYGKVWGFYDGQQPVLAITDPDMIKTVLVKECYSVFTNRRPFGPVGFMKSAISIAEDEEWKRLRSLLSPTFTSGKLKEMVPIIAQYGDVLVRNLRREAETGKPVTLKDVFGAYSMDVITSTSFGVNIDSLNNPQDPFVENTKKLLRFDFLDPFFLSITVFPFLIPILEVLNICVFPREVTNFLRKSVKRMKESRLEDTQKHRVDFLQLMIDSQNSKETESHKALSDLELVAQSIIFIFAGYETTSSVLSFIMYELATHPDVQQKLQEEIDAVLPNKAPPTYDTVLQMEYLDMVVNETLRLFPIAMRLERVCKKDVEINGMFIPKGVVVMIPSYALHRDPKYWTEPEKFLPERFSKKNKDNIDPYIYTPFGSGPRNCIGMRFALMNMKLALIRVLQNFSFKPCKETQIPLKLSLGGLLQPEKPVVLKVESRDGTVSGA

Regarding `Oc1cccc2cccnc12`, the compound was classed as inactive (in [1]; in [2]; in [3]; with CYP2C8 (gene 1558); with CYP2E1 (gene 1571); with CYP4A11 (gene 1579)). Further, the compound was called inactive in assay [4], in [5], in assay [6], in assay [7], in [8] and in assay [9]. The compound was classed as inactive (with CYP3A5 (gene 1577); in [10]; in [11]; in [12]; in [13]; in assay [14]). Further, the result in assay [15] was inactive.

In the case of `ClCC(Cl)CCl`, the compound was classed as inactive (in [1]; in assay [3]; with CYP2C8 (gene 1558); with CYP2C9 (gene 1559); with CYP2E1 (gene 1571); with CYP4A11 (gene 1579)). Besides, the compound was called inactive in assay [4], in assay [5], in assay [6], in assay [7], in assay [8] and in [9]. For the same compound, the result (with CYP3A5 (gene 1577); in assay [10]; in [11]; in assay [12]; in [13]; in [14]) was inactive. The compound was classed as inactive in [15]. In assay [2], the AC50 is 17.7 µM (active).

Take `CC(C)(c1ccccc1)c1ccc(O)c(C(C)(C)c2ccccc2)c1`: the compound was called inactive (in [1]; in [5]; in [8]; in the assay with CYP3A5 (gene 1577); in assay [12]; in assay [13]). In addition, the outcome in [14] and in [15] was inactive. The AC50 is 11.9 µM (active) in assay [2]; 83.2 µM (active) in [3]; 85 µM (active) with CYP2C8 (gene 1558); 85.4 µM (active) in the assay with CYP2C9 (gene 1559); 62.4 µM (active) with CYP2E1 (gene 1571); 73.4 µM (active) in the assay with CYP4A11 (gene 1579). Further, the AC50 is 12.3 µM (active) in assay [4]; 29.4 µM (active) in assay [6]; 72.1 µM (active) in assay [7]; 80.8 µM (active) in [9]; 48.7 µM (active) in assay [10]; 58.2 µM (active) in [11].

On to `CCC(=O)C(CC(C)N(C)C)(c1ccccc1)c1ccccc1` (configuration not stated), for which the call (in assay [1]; in the assay with CYP2C8 (gene 1558); with CYP2C9 (gene 1559); with CYP4A11 (gene 1579); in [6]; in assay [7]) was inactive. The result (in assay [8]; in the assay with CYP3A5 (gene 1577); in assay [10]; in assay [11]; in assay [12]; in [13]) was inactive. The result in [14] was inactive. Besides, the AC50 in assay [2] is 2.41 µM (active); in assay [3] it was 10.1 µM (active); with CYP2E1 (gene 1571) it was 36.2 µM (active); in assay [5], 36.2 µM (active); in [15], 36.2 µM (active).
